Read-outs that look alike come from different tables or passages of the source.

Set-up in all cases: species or system human, MV4-11 + K-562 + COLO205 + SK-N-BE2 + OVCAR-8
One assay deals with CDKL5. Conditions: read-out: apparent Kd; compound concentrations: 100 nM and 1000 nM (sheet 'Samples'), CATDS: 6.7048972560418404E-2; n = 1.
A further assay has as its system CLK1. Conditions: read-out: apparent Kd, compound concentrations: 100 nM and 1000 nM (sheet 'Samples'), n = 1.
The next assay concerns CLK4. Conditions: read-out: apparent Kd, compound concentrations: 100 nM and 1000 nM (sheet 'Samples'), n = 1.
In the next assay the test system is CSNK1A1. Conditions: read-out: apparent Kd; compound concentrations: 100 nM and 1000 nM (sheet 'Samples'), CATDS: 7.1676757807884198E-2; n = 1.
The next assay relates to CSNK1D. Conditions: read-out: apparent Kd, compound concentrations: 100 nM and 1000 nM (sheet 'Samples'), n = 1.
The next assay concerns CSNK1E. Conditions: read-out: apparent Kd, compound concentrations: 100 nM and 1000 nM (sheet 'Samples'), n = 1.
The next assay relates to DYRK1A. The note with it: read-out: apparent Kd; compound concentrations: 100 nM and 1000 nM (sheet 'Samples'), CATDS: 7.8911513629173299E-2; n = 1.
The next assay relates to MAPK8. The note with it: read-out: apparent Kd, compound concentrations: 100 nM and 1000 nM (sheet 'Samples'), n = 1.
The next assay has as its system MELK. The note with it: read-out: apparent Kd; compound concentrations: 100 nM and 1000 nM (sheet 'Samples'), CATDS: 6.0030175657403803E-2; n = 1.
A further assay deals with NQO2. The note with it: read-out: apparent Kd; compound concentrations: 100 nM and 1000 nM (sheet 'Samples'), CATDS: 6.6170323393418801E-2; n = 1.
The next assay concerns RIOK2. Conditions: read-out: apparent Kd; compound concentrations: 100 nM and 1000 nM (sheet 'Samples'), CATDS: 9.8324164530309899E-2; n = 1.
Another assay relates to TGFBR2. Conditions: read-out: apparent Kd; compound concentrations: 100 nM and 1000 nM (sheet 'Samples'), CATDS: 8.1907636331175093E-2; n = 1.
The subject of a further assay is EIF2AK1. Conditions: read-out: apparent Kd; compound concentrations: 100 nM and 1000 nM (sheet 'Samples'), CATDS: 4.8293070245640599E-2; n = 1.
The next assay relates to FER. The note with it: read-out: apparent Kd; compound concentrations: 100 nM and 1000 nM (sheet 'Samples'), CATDS: 4.7949039435888803E-2; n = 1.
A further assay deals with GAK. The note with it: read-out: apparent Kd; compound concentrations: 100 nM and 1000 nM (sheet 'Samples'), CATDS: 0.152402490696291; n = 1.
The test system of the next assay is IGF1R. The note with it: read-out: apparent Kd; compound concentrations: 100 nM and 1000 nM (sheet 'Samples'), CATDS: 5.4863623433827502E-2; n = 1.
The next assay has as its system INSR. The note with it: read-out: apparent Kd; compound concentrations: 100 nM and 1000 nM (sheet 'Samples'), CATDS: 6.5997959622395005E-2; n = 1.
In another assay the test system is MAPK10. Conditions: read-out: apparent Kd; compound concentrations: 100 nM and 1000 nM (sheet 'Samples'), CATDS: 0.16896566157677501; n = 1.
The next assay concerns MAPK9. Conditions: read-out: apparent Kd; compound concentrations: 100 nM and 1000 nM (sheet 'Samples'), CATDS: 0.113022620554471; n = 1.
Another assay concerns PTK2B. The note with it: read-out: apparent Kd; compound concentrations: 100 nM and 1000 nM (sheet 'Samples'), CATDS: 8.3393690442652907E-2; n = 1.
Another assay has as its system TNK1. Conditions: read-out: apparent Kd; compound concentrations: 100 nM and 1000 nM (sheet 'Samples'), CATDS: 0.131122015547642; n = 1.
Another assay has as its system TTK. The note with it: read-out: apparent Kd; compound concentrations: 100 nM and 1000 nM (sheet 'Samples'), CATDS: 6.1430797612991001E-2; n = 1.
A further assay deals with CDK6. Conditions: read-out: apparent Kd; compound concentrations:100 nM and 1000 nM (sheet 'Samples'); n = 1.
Another assay concerns HSP90B1. The note with it: read-out: apparent Kd; compound concentrations:100 nM and 1000 nM (sheet 'Samples'); n = 1.
The subject of the next assay is MAP2K1. Conditions: read-out: apparent Kd; compound concentrations:100 nM and 1000 nM (sheet 'Samples'); n = 1.
For a further assay, the system named is MAP2K2. Conditions: read-out: apparent Kd; compound concentrations:100 nM and 1000 nM (sheet 'Samples'); n = 1.
The test system of a further assay is NNT. Conditions: read-out: apparent Kd; compound concentrations:100 nM and 1000 nM (sheet 'Samples'); n = 1.
In another assay the test system is NQO1. Conditions: read-out: apparent Kd; compound concentrations:100 nM and 1000 nM (sheet 'Samples'); n = 1.

On to `FC(F)(F)CNc1nccc(-c2cnn3ncccc23)n1` [GW683003X], for which the potency estimated from few doses in the assay on CDKL5 was 1220 nM; in the assay on CLK1 (CATDS: 9.1245201473329901E-2), 572 nM; in the assay with CLK4 (CATDS: 8.9493688970087706E-2), 596 nM; in the assay on CSNK1A1 it was 1010 nM; in the assay on CSNK1D (CATDS: 0.23797441251711701) it was 117 nM; in the assay with CSNK1E (CATDS: 0.17923780337449699), 176 nM. Also, the potency estimated from few doses with DYRK1A was 792 nM; in the assay on MAPK8 (CATDS: 6.0987882625533299E-2), 1650 nM; in the assay on MELK, 1740 nM; in the assay with NQO2 it was 1270 nM; in the assay with RIOK2, 491 nM; in the assay with TGFBR2, 726 nM.
Regarding `CCCN1CCC(c2ccc(Nc3nc(Nc4cc(F)ccc4C(N)=O)c4cc[nH]c4n3)c(OC)c2)CC1` [GSK1326255A], the potency estimated from few doses with CLK1 (CATDS: 4.8485832065687497E-2) is 1210 nM; with CLK4 (CATDS: 5.2281896734728002E-2) it was 912 nM; with CSNK1D (CATDS: 4.52776824202724E-2) it was 1610 nM; in the assay with CSNK1E (CATDS: 4.2697744465197598E-2), 2150 nM; with EIF2AK1, 1230 nM; with FER it was 1260 nM. For the same molecule, the potency estimated from few doses in the assay on GAK is 82.5 nM; in the assay on IGF1R it was 775 nM; in the assay with INSR it was 449 nM; with MAPK10, 70.3 nM; with MAPK8 (CATDS: 0.131985587437009), 104 nM; in the assay on MAPK9, 137 nM. For the same molecule, the values for the potency estimated from few doses in the assay with PTK2B, in the assay with TNK1 and with TTK were 253 nM, 106 nM and 548 nM, respectively.
With `CC(C(=O)NC1CCN(c2ccnc(Nc3ccc(F)cc3)n2)C1)c1ccc(Cl)cc1` (stereo not drawn) [GSK1379713A], the potency estimated from few doses with CDK6 was 2080 nM; in the assay on HSP90B1, 88 nM; with MAP2K1 it was 2230 nM; in the assay with MAP2K2, 1460 nM; in the assay on NNT, 1400 nM; in the assay on NQO1, 1650 nM.

Values taken from article PMC11062922 (Nature Chemical Biology, 2023).
